Out of some 5,500 compounds screened, about 2,000 (36%) were called active. About 18% were inconclusive and are not listed. This is one part of the list. Unmarked numbers belong to inactive results. No stated cut-off is given here; in the data, active means normalized growth mostly below about 0.91 (no sharp cut-off); inconclusive means no clear call, values can overlap the other calls; inactive means mostly above about 0.92.
Test: chemical genetic growth profiling, strain panel (AID 1159580);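 further: tested at 20 µM; growth read once vehicle control cultures reached saturation at 30 °C; 1 = growth at the plate median or of vehicle wells; lower values mean less growth of the strain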
Settings: S. cerevisiae deletion strains, growth OD
[1] = locus YGR078C, strain PAC10, active compounds read low
[2] = locus YNL322C, strain KRE1, active compounds read low
[3] = locus YDL101C, strain DUN1, active compounds read low
[4] = locus YHR030C, strain SLT2, active compounds read low

Compound `CCN(CC)CCCCCCCCOC(=O)c1cc(OC)c(OC)c(OC)c1` has a normalized growth (locus YAL040C, strain CLN3, active compounds read low) of 1.01, a normalized growth (locus YDR363W, strain ESC2, active compounds read low) of 1.01 and a normalized growth (locus YER002W, strain NOP16, active compounds read low) of 0.999. The normalized growth [1] was 1.01, the normalized growth (locus YNL175C, strain NOP13, active compounds read low) was 1.01 and the normalized growth (locus YNL197C, strain WHI3, active compounds read low) was 1.02. For the same compound, the normalized growth (locus YNL224C, strain SQS1, active compounds read low) was 0.985, the normalized growth [2] was 0.992 and the normalized growth (locus YOR083W, strain WHI5 (second series), active compounds read low) was 1.03.

With `COc1cc(N=Cc2cc(Cl)cc(Cl)c2OS(=O)(=O)c2ccc(C)cc2)c(OC)cc1Cl` the normalized growth (locus YAR019C, strain CDC15, active compounds read low) was 0.935, the normalized growth (locus YBL105C, strain PKC1, active compounds read low) was 0.948 and the normalized growth (locus YBR135W, strain CKS1, active compounds read low) was 0.943. The normalized growth (locus YBR136W, strain MEC1, active compounds read low) was 0.944, the normalized growth (locus YBR160W, strain CDC28, active compounds read low) was 0.927 and the normalized growth (locus YDL017W, strain CDC7, active compounds read low) was 0.957. For the same compound, the normalized growth (locus YDL028C, strain MPS1, active compounds read low) was 0.921, the normalized growth [3] was 0.951 and the normalized growth (locus YDL108W, strain KIN28, active compounds read low) was 0.936. For the same compound, the normalized growth (locus YDL132W, strain cdc53, active compounds read low) was 0.942, the normalized growth (locus YDL214C, strain PRR2, active compounds read low) was 0.891 and the normalized growth (locus YDR052C, strain DBF4, active compounds read low) was 0.958. The normalized growth (locus YDR054C, strain cdc34, active compounds read low) was 0.947, the normalized growth (locus YDR226W, strain ADK1, active compounds read low) was 0.946 and the normalized growth (locus YDR477W, strain SNF1, active compounds read low) was 0.914. The normalized growth (locus YER123W, strain YCK3, active compounds read low) was 0.896, the normalized growth (locus YER133W, strain GLC7, active compounds read low) was 0.929 and the normalized growth (locus YFL009W, strain cdc4, active compounds read low) was 0.926. The normalized growth (locus YFL029C, strain CAK1, active compounds read low) was 0.932, the normalized growth (locus YFR003C, strain YPI1, active compounds read low) was 0.952 and the normalized growth (locus YFR019W, strain FAB1, active compounds read low) was 0.955. It also gave a normalized growth (locus YFR028C, strain CDC14, active compounds read low) of 0.919, a normalized growth (locus YGR040W, strain KSS1, active compounds read low) of 0.918 and a normalized growth (locus YGR052W, strain FMP48, active compounds read low) of 0.917. The normalized growth (locus YGR092W, strain DBF2, active compounds read low) was 0.849, the normalized growth [4] was 0.651 (active) and the normalized growth (locus YHR079C, strain IRE1, active compounds read low) was 0.794. For the same compound, the normalized growth (locus YHR082C, strain KSP1, active compounds read low) was 0.829, the normalized growth (locus YHR205W, strain SCH9, active compounds read low) was 0.846 and the normalized growth (locus YIL147C, strain SLN1, active compounds read low) was 0.949. It also gave a normalized growth (locus YJL095W, strain BCK1, active compounds read low) of 0.903, a normalized growth (locus YJL128C, strain PBS2, active compounds read low) of 0.884 and a normalized growth (locus YJL157C, strain FAR1, active compounds read low) of 0.928. For the same compound, the normalized growth (locus YJR016C, strain ILV3, active compounds read low) was 0.963, the normalized growth (locus YJR066W, strain TOR1 (second series), active compounds read low) was 0.943 and the normalized growth (locus YJR066W, strain TOR1, active compounds read low) was 0.805. It also gave a normalized growth (locus YKL048C, strain ELM1, active compounds read low) of 0.939, a normalized growth (locus YKL067W, strain YNK1, active compounds read low) of 0.897 and a normalized growth (locus YKL101W, strain HSL1, active compounds read low) of 0.902. For the same compound, the normalized growth (locus YKL193C, strain SDS22, active compounds read low) was 0.946, the normalized growth (locus YKL203C, strain TOR2, active compounds read low) was 0.991 and the normalized growth (locus YLR113W, strain HOG1, active compounds read low) was 0.85 (active). It also gave a normalized growth (locus YLR133W, strain CKI1, active compounds read low) of 0.906, a normalized growth (locus YLR403W, strain SFP1, active compounds read low) of 0.911 and a normalized growth (locus YML070W, strain DAK1, active compounds read low) of 0.902. It also gave a normalized growth (locus YMR001C, strain CDC5, active compounds read low) of 0.934, a normalized growth (locus YMR205C, strain PFK2 (second series), active compounds read low) of 0.923 and a normalized growth (locus YMR277W, strain FCP1, active compounds read low) of 0.922. The normalized growth (locus YNL006W, strain LST8, active compounds read low) was 0.955, the normalized growth (locus YNL020C, strain ARK1, active compounds read low) was 0.903 and the normalized growth (locus YNL161W, strain CBK1, active compounds read low) was 0.95. For the same compound, the normalized growth (locus YNL183C, strain NPR1, active compounds read low) was 0.941, the normalized growth (locus YNL207W, strain RIO2, active compounds read low) was 0.952 and the normalized growth (locus YNL222W, strain SSU72, active compounds read low) was 0.92. It also gave a normalized growth (locus YNL307C, strain MCK1 (second series), active compounds read low) of 0.921, a normalized growth (locus YOL078W, strain AVO1, active compounds read low) of 0.94 and a normalized growth (locus YOL136C, strain PFK27, active compounds read low) of 0.881. It also gave a normalized growth (locus YOR061W, strain CKA2, active compounds read low) of 0.945, a normalized growth (locus YOR119C, strain RIO1, active compounds read low) of 0.924 and a normalized growth (locus YOR231W, strain MKK1, active compounds read low) of 0.845. It also gave a normalized growth (locus YOR329C, strain SCD5, active compounds read low) of 0.958, a normalized growth (locus YPL031C, strain PHO85, active compounds read low) of 0.926 and a normalized growth (locus YPL153C, strain RAD53, active compounds read low) of 0.911. For the same compound, the normalized growth (locus YPL204W, strain HRR25, active compounds read low) was 0.906, the normalized growth (locus YPL209C, strain IPL1, active compounds read low) was 0.947 and the normalized growth (locus YPL256C, strain CLN2, active compounds read low) was 0.86 (active). It also gave a normalized growth (locus YPR025C, strain CCL1, active compounds read low) of 0.948, a normalized growth (locus YPR106W, strain ISR1, active compounds read low) of 0.942 and a normalized growth (locus YPR111W, strain DBF20, active compounds read low) of 0.901. For the same compound, the normalized growth (strain NNK1, active compounds read low) was 0.943 and the normalized growth (strain TSCII, active compounds read low) was 0.935.

Compound `COc1cc(N=Cc2ccc3c(c2)OCO3)c(OC)cc1Cl` has a normalized growth (locus YAL013W, strain DEP1, active compounds read low) of 1.01, a normalized growth (locus YBR229C, strain ROT2, active compounds read low) of 1.01 and a normalized growth (locus YCL061C, strain MRC1, active compounds read low) of 1. The normalized growth [3] was 0.984, the normalized growth (locus YDR150W, strain NUM1, active compounds read low) was 0.91 and the normalized growth (locus YEL061C, strain CIN8, active compounds read low) was 1.04. For the same compound, the normalized growth [1] was 0.994, the normalized growth (locus YGR229C, strain SMI1, active compounds read low) was 1.01 and the normalized growth [4] was 0.982. It also gave a normalized growth (locus YHR087W, strain rtc3, active compounds read low) of 0.989, a normalized growth (locus YJR043C, strain POL32, active compounds read low) of 1 and a normalized growth (locus YJR075W, strain HOC1, active compounds read low) of 0.983. It also gave a normalized growth (locus YLR039C, strain RIC1, active compounds read low) of 0.97, a normalized growth (locus YLR058C, strain SHM2 (second series), active compounds read low) of 1 and a normalized growth (locus YLR085C, strain ARP6, active compounds read low) of 1.04. For the same compound, the normalized growth (locus YLR262C, strain YPT6, active compounds read low) was 0.99, the normalized growth (locus YML094W, strain GIM5, active compounds read low) was 1.02 and the normalized growth (locus YMR219W, strain ESC1, active compounds read low) was 0.991. For the same compound, the normalized growth (locus YMR263W, strain SAP30, active compounds read low) was 0.939, the normalized growth (locus YMR307W, strain GAS1, active compounds read low) was 1.05 and the normalized growth (locus YNL128W, strain TEP1, active compounds read low) was 1.01. It also gave a normalized growth (locus YNL153C, strain GIM3, active compounds read low) of 0.988, a normalized growth (locus YNL298W, strain CLA4 (second series), active compounds read low) of 1.01 and a normalized growth [2] of 1. It also gave a normalized growth (locus YNR030W, strain Alg12, active compounds read low) of 1.01, a normalized growth (locus YPL055C, strain LGE1, active compounds read low) of 0.998 and a normalized growth (locus YPL241C, strain CIN2, active compounds read low) of 1.02. For the same compound, the normalized growth (locus YPR135W, strain CTF4, active compounds read low) was 0.973.

— PubChem BioAssay AID1159580 (chemical genetic matrix, 2015)
